Source: PubChem
Hits are enriched below; roughly 3.3% of the tested compounds scored in any of these assays.
AmpC no deterg: qHTS Inhibitors of AmpC Beta-Lactamase (assay without detergent). Potency, µM (doses to about 57.1 µM), inactives show at the highest dose activity change, negative = inhibition, hits mostly inhibitors. 330,000 tested, 0.52% active. AmpC nitrocefin hydrolysis, absorbance 480 nm, 0.0001% Triton;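 also: plate controls were no compound for no effect and no enzyme for full effect; nearly all actives have a fitted effect of over 20% in size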
Target sequence (P00811 whole entry, looked up): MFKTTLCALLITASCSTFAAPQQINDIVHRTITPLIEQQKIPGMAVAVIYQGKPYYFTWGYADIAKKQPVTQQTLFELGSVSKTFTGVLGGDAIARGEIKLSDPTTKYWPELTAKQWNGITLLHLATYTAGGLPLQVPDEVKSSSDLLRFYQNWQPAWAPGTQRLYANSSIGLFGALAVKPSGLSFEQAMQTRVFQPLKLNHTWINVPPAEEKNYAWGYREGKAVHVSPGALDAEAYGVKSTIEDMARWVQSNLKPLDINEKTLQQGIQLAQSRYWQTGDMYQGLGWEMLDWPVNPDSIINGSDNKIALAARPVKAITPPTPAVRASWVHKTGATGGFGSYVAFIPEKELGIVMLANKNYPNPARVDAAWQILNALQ
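AmpC (5.3 nM in the dispensed reagent) in 20 mM phosphate pH 7.0 with 0.01% (detergent screen) or 0.0001% Triton X-100 was preincubated with compounds for 15 min at room temperature. Nitrocefin was then added from an 800 uM solution, and hydrolysis was followed at 480 nm.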
AmpC detergent: qHTS Inhibitors of AmpC Beta-Lactamase (assay with detergent); AmpC hydrolysis of nitrocefin, absorbance 480 nm, 0.01% Triton; Potency, µM (doses to about 114 µM), without a hit: top-dose activity change, negative = inhibition, actives largely listed as inhibitors; 370,000 tested, 0.041% active; P00811;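 also: 0% = no-compound wells and -100% = no-enzyme wells; nearly all actives have a fitted effect of over 25% in size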
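AmpC (5.3 nM in the dispensed reagent) in 20 mM phosphate pH 7.0 with 0.01% (detergent screen) or 0.0001% Triton X-100 was preincubated with compounds for 15 min at room temperature. Nitrocefin was then added from an 800 uM solution, and hydrolysis was followed at 480 nm.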
Sm TGR inh: qHTS Assay for the Inhibitors of Schistosoma Mansoni Peroxiredoxins; purified TGR, DTNB reduction, TNB absorbance 405 nm; Potency, µM (doses to about 114 µM), without a hit: at the highest dose activity change, negative = inhibition, most hits filed as inhibitors; 360,000 tested, 3% active; also: nearly all actives have a fitted effect of over 60% in size
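First, TGR (20 nM dispensed) and NADPH were mixed with compound. Second, a 15 min room-temperature incubation followed. Third, further NADPH and then DTNB were added to start the reaction. Finally, TNB absorbance was monitored kinetically.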
Starred values were filed as active, the others as inactive; ? = inconclusive; nt = no result shown; [ ] = dose if it differs, or a comment. Calls follow the shape of the dose curve; as a rule, active = well fitted curve in the direction sought with a large enough effect; inconclusive = small, poorly fitted or top-dose-only effect, or another doubt; inactive = no such curve, though single readings can be large; an effect the other way counts as inactive or inconclusive. Unless noted, % is scaled to controls: 0 for no effect and ±100 for the full control effect; potency is read from the fitted curve at half-maximal effect.

SMILES	AmpC no deterg	AmpC detergent	Sm TGR inh
CCOc1ccc(N2C(=O)CC(N3CCN(C(=O)CN4CCCC4)CC3)C2=O)cc1 (stereo not drawn)	3%	?	35µM*
CCOc1ccc(NC(=O)C(c2ccccn2)N(C(=O)CCl)c2ccc(OC)cc2)cc1 (stereo not drawn)	84%	-5%	45µM*
C/C(=N\Nc1ccc(Cl)c(Cl)c1)c1ccc(-n2ccnc2)cc1	14µM*	0%	-16%
O=C(Oc1ccc(Cl)c2cccnc12)c1cccnc1	-25%	-11%	40µM*
Fc1ccc(-c2nn(-c3ccccc3)cc2CNCc2ccccc2)cc1	-6%	-7%	nt
COc1cccc(-c2nc(CS(=O)CC(=O)NCc3ccccc3Cl)c(C)o2)c1 (stereo not drawn)	70%	4%	32µM*
CN(CC(=O)Nc1ccccc1Cl)C(=O)COC(=O)c1ccc(Cl)nc1	-14%	-9%	2%
CS(=O)(=O)N1CCCc2cc(C(=O)Nc3cccc(C(F)(F)F)c3)ccc21	nt	20%	-7%
CCc1cc2c(cc3c(=O)n(CC(=O)N4CCCCC4)nc(CC)n32)s1	nt	-3%	6%
Cc1cccc(NC(=O)c2cccc(N3C(=O)C4C5C=CC(C6CC56)C4C3=O)c2)c1 (stereo not drawn)	-8%	?	-21%
Cc1cccc(N(C)S(=O)(=O)c2nnc(NC(=O)C(C)Oc3ccccc3)s2)c1 (stereo not drawn)	nt	1%	?
Nc1ccc(C2=Nc3cccc4cccc(c34)N2)cc1	?	-4%	?
Cc1ccc(S(=O)(=O)Nc2ccc(=O)n(Cc3ccc(Cl)c(Cl)c3)c2)cc1	-35%	?	40µM*
CCOC(=O)c1c(C)[nH]c2c1cc(O)c1ccccc12	25%	1%	-20%
CCOC(=O)c1ccc(NC(=O)C2=C(C)C(=O)OC23CCN(C(C)C)CC3)cc1	nt	1%	0%
COC(=O)c1cc(NC(=O)c2ccc([N+](=O)[O-])cc2)c(=O)oc1C	-20%	2%	56µM*
Cc1cccc(CNC(=O)c2ccc(-c3nc(CS(=O)(=O)c4ccccc4)c(C)o3)cc2)c1	nt	17%	?
O=C(O)c1ccc(Cl)c2c1C1C=CCC1C(c1ccccn1)N2 (stereo not drawn)	-21%	-12%	?
O=C(O)COc1ccccc1C1C2C(=O)N(c3ccccc3)C(=O)C2ON1c1ccccc1 (stereo not drawn)	-8%	-16%	22µM*
CCc1ccc(C2C(C#N)=C(N)OC3=C2C(=O)CCC3)s1 (stereo not drawn)	-13%	4%	nt
O=C(Cn1ccc(NC(=O)OCc2ccccc2)nc1=O)NCCc1ccccn1	-3%	-3%	32µM*
CC(=O)c1cccc(-n2c(CCC(=O)O)ccc2-c2ccccc2)c1	-11%	-2%	18µM*
CCOc1ccc(C(C)=O)cc1COC(=O)C1=COCCO1	11%	?	28µM*
CC(=O)N1CN(Cc2ccccn2)Cc2c1sc1c2CCCC1	-27%	-6%	40µM*
Cc1ccc(CNC(=O)CN2C(=O)COc3ccc(S(=O)(=O)N4CCC(C)CC4)cc32)o1	-25%	2%	-1%
SMILES	AmpC no deterg	AmpC detergent	Sm TGR inh
CCCSCCCNC(=O)C1CCN(C(=O)c2cnn(-c3ccccc3)c2-n2cccc2)CC1	nt	3%	-7%
Cc1cccc(C)c1OCC(=O)NCC1(N2CCOCC2)CCCCC1	nt	3%	-4%
CCOC(=O)N1CCc2c(sc3c2c(=O)n(Cc2ccccc2)c(=O)n3CC(=O)Nc2ccc(F)cc2)C1	nt	10%	5%
CCc1ccc(-n2c(SCc3nc(-c4cc(OC)ccc4OC)no3)nnc2-c2ccccc2)cc1	nt	18%	9%
COc1cc2cc(C)c(SCC(=O)N3CCN(C(=O)c4ccco4)CC3)nc2cc1OC	90%	?	18µM*
CCCCC1(CO)C(=O)N(c2ccccc2)N(c2ccccc2)C1=O	0%	0%	-13%
Cc1c(Cl)cccc1NC(=O)c1ncn(-c2ccccc2)n1	nt	5%	-5%
CCOc1cccc(C(=O)N(Cc2ccco2)C2CCS(=O)(=O)C2)c1 (stereo not drawn)	-8%	0%	35µM*
CCc1ccc(NC(=O)c2ccc3c(c2)N(Cc2ccc(C)cc2)CCS3)cc1	nt	-9%	1%
Cc1ccc(OCC(=O)NCC2(N3CCOCC3)CCCCC2)cc1C	nt	0%	-3%
COC1CCN(Cc2c(C(=O)N3CCc4ccccc4C3)nc3ccc(Cl)cn23)CC1	-7%	4%	-36%
COc1ccc2c(c1)cc1c(=O)n(CC(=O)NC3CC3)nc(C)n12	nt	-2%	5%
CCCC(=O)N1CCN(c2ccc(NC(=O)c3ccc([N+](=O)[O-])o3)cc2)CC1	3%	3%	?
O=C(Cn1ncc(Cl)c(Cl)c1=O)N1CCN(S(=O)(=O)c2ccc3ccccc3c2)CC1	9%	-9%	22µM*
COCCCNC(=O)C1CCN(c2nc3ccc(Cl)cc3[nH]2)CC1	nt	19%	1%
Cc1cccc(NC(=O)CSc2nc3c(sc4ccccc43)c(=O)n2CCCC(=O)NC2CCCC2)c1	nt	11%	-6%
Cc1ccccc1CN1CCN(CC(=O)NCc2ccccc2Cl)C1=O	nt	-2%	5%
CC(C)c1ccc(NC(=O)Cn2cc(S(=O)(=O)Cc3ccccc3Cl)c3ccccc32)cc1	nt	0%	1%
CCOc1ccc(-c2csc(NC(=O)c3cccc(N4C(=O)CCC4=O)c3)n2)cc1	1%	6%	7%
Oc1ccccc1CNc1cccc2cccnc12	-21%	11%	-3%
CCOc1ccc(C(=O)Nc2ccc3c(c2)CCCN3S(=O)(=O)c2ccc(C)cc2)cc1	nt	10%	3%
Cc1ccc(C2=NN(S(=O)(=O)c3ccccc3)C(c3ccco3)C2)cc1 (stereo not drawn)	-33%	10%	0%
Cc1cccc(-c2nc(CS(=O)CC(=O)NC3CCCC(C)C3C)c(C)o2)c1 (stereo not drawn)	137%	?	5µM*
CCOC(=O)C1CCCN(c2cc(C)nc3c(-c4ccccc4OC)c(C)nn23)C1 (stereo not drawn)	nt	3%	10%
COc1ccc2nc(NC(=O)CNS(=O)(=O)c3cccs3)sc2c1	?	-5%	-6%
SMILES	AmpC no deterg	AmpC detergent	Sm TGR inh
COc1cc([C@@H]2Oc3cc(C4Oc5cc(O)cc(O)c5C(=O)[C@H]4O)ccc3O[C@H]2CO)ccc1O (stereo partly drawn)	-56%	-19%	45µM*
Cc1ccc2c(=O)cc(C(=O)Nc3ccc(S(=O)(=O)N4CCCCCC4)cc3)oc2c1C	nt	15%	0%
CCc1ccc2[nH]c(=O)c(C(c3nnnn3CCOC)N3CCN(c4ccc(F)cc4)CC3)cc2c1 (stereo not drawn)	115%	?	50µM*
CCCOc1ccc(N2C(=O)CC(N3CCC(c4nc5ccccc5o4)CC3)C2=O)cc1 (stereo not drawn)	-1%[2.29 µM]	-12%	-5%
CCN(CC)CCCN1C=C2C(=O)C(C)(OC(=O)CCc3ccccc3)C(=O)C=C2C=C1c1ccc(C#N)cc1 (stereo not drawn)	59%	0%	40µM*
CC1(C)CC(=O)C2=C(C1)OC(N)=C(C#N)C2C#Cc1ccccc1 (stereo not drawn)	-38%	-9%	1.6µM*
COC(=O)c1ccc(CN(c2ccccn2)S(=O)(=O)c2ccccc2)cc1	4%	-7%	2%
CCOc1cc(/C=C2\C(=N)N3N=C(S(=O)(=O)CC)SC3=NC2=O)ccc1OC(=O)c1ccco1	?	-3%	-24%
COCCCn1c(=O)c2sccc2n2c(CCCC(=O)Nc3cccc(C(F)(F)F)c3)nnc12	nt	5%	0%
N#CC1=C(N)SC(N)=C(C#N)C1c1cccc(Oc2ccccc2)c1	25µM*	-4%	?
